Data taken from PubChem BioAssay (NCI).
“And” between values parts separate entries of the source, which are not always exact repeats. Equal entries are not always repeated. The panel holds about 83,000 compounds, 20% with a hit somewhere; the sample as a whole holds those more often.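 A percent growth of 40 corresponds to 60% growth inhibition; 0 means no net growth; -100 means all cells died. Active threshold: below 10.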 The source made the active and inactive calls.

Experiments:
Experiment in all cases: NCI-60 one-dose screen, 48 h (100 = growth as untreated, 0 = no growth, -100 = all killed)
Settings in all cases: 10 µM unless noted
NCI-H23 lung = system: NCI-H23 lung
NCI-H226 lung = system: NCI-H226 lung
NCI-H322M lung = system: NCI-H322M lung
HOP-62 NSCLC = system: HOP-62 NSCLC
NCI-H460 lung = system: NCI-H460 lung
HOP-92 NSCLC = system: HOP-92 NSCLC
NCI-H522 lung = system: NCI-H522 lung
A549/ATCC NSCLC = system: A549/ATCC NSCLC
786-0 renal = system: 786-0 renal
COLO 205 colon = system: COLO 205 colon
DU-145 prostate = system: DU-145 prostate
K-562 leukemia = system: K-562 leukemia
MALME-3M melanoma = system: MALME-3M melanoma
MDA-MB-231 breast = system: MDA-MB-231 breast
SF-268 CNS = system: SF-268 CNS
SF-295 CNS = system: SF-295 CNS
SF-539 CNS = system: SF-539 CNS
UACC-257 melanoma = system: UACC-257 melanoma
M14 melanoma = system: M14 melanoma
RXF 393 renal = system: RXF 393 renal

Measured: growth

CC(=O)N1N=C(c2ccc(Nc3nc(Nc4ccc(F)cc4)nc(Nc4ccc(Cl)cc4)n3)cc2)CC1c1ccc(N(C)C)cc1 (stereo unspecified)
inactive: NCI-H23 lung 52.2% | NCI-H226 lung 42.3% | NCI-H322M lung 79.6% | HOP-62 NSCLC 109% and 58.6% | NCI-H460 lung 44.9% | HOP-92 NSCLC 22.5% | NCI-H522 lung 47.8% | A549/ATCC NSCLC 30.3% | 786-0 renal 113% and 44.1% | COLO 205 colon 51.2% | K-562 leukemia 23.8% | MALME-3M melanoma 62.7% | MDA-MB-231 breast 51% | SF-268 CNS 68.8% | SF-539 CNS 67.9% | UACC-257 melanoma 46.8% | M14 melanoma 41.4%
active: DU-145 prostate 5.71% | SF-295 CNS 1.56%

CN1C(=O)N(C)C2(c3ccccc3)N(CC(=O)Nc3ccccc3O)C(=O)NC12c1ccccc1 (stereo unspecified)
inactive: NCI-H23 lung 101% | NCI-H226 lung 90.7% | NCI-H322M lung 100% | HOP-62 NSCLC 102% | NCI-H460 lung 106% | HOP-92 NSCLC 107% | NCI-H522 lung 86.2% | A549/ATCC NSCLC 109% | 786-0 renal 103% | COLO 205 colon 110% | DU-145 prostate 110% | K-562 leukemia 101% | MALME-3M melanoma 107% | MDA-MB-231 breast 101% | RXF 393 renal 113% | SF-268 CNS 96.5% | SF-295 CNS 101% | SF-539 CNS 96.4% | UACC-257 melanoma 125% | M14 melanoma 105%

COc1nc(=O)n(C2C=CC(=O)O2)cc1F (stereo unspecified)
inactive: NCI-H23 lung 102% | NCI-H226 lung 106% | NCI-H322M lung 102% | HOP-62 NSCLC 110% | NCI-H460 lung 110% | HOP-92 NSCLC 87.8% | NCI-H522 lung 39.1% | A549/ATCC NSCLC 123% | 786-0 renal 92.5% | COLO 205 colon 46.5% | DU-145 prostate 81.1% | K-562 leukemia 40.8% | MALME-3M melanoma 45.5% | MDA-MB-231 breast 100% | RXF 393 renal 80.7% | SF-268 CNS 85.7% | SF-295 CNS 98.2% | SF-539 CNS 99.1% | UACC-257 melanoma 88.8% | M14 melanoma 69.9%

Cc1cccc(Cc2cnc(NC(=O)CCCOc3ccc(Cl)cc3)s2)c1
inactive: NCI-H23 lung 54% | NCI-H226 lung 53.8% | NCI-H322M lung 44.7% | HOP-62 NSCLC 28.7% | HOP-92 NSCLC 52.2% | NCI-H522 lung 42.5% | A549/ATCC NSCLC 10.7% | 786-0 renal 11% | COLO 205 colon 15.2% | DU-145 prostate 24.2% | K-562 leukemia 25.8% | MALME-3M melanoma 32.5% | MDA-MB-231 breast 42.4% | SF-268 CNS 50.2% | SF-295 CNS 12.6% | UACC-257 melanoma 23%
active: NCI-H460 lung 9.65% | RXF 393 renal 4.99% | SF-539 CNS 8.78% | M14 melanoma -1.79%

O=c1c2c([nH]c3ccccc13)CCCC2
94.5% (inactive) and 8.36% (active): COLO 205 colon
inactive: NCI-H23 lung 100% and 68.1% | NCI-H226 lung 100% | NCI-H322M lung 113% and 77.7% | HOP-62 NSCLC 98.5% and 40.1% | NCI-H460 lung 99.8% and 22.8% | HOP-92 NSCLC 83.9% and 52.4% | A549/ATCC NSCLC 93.8% and 56.3% | 786-0 renal 107% and 74.3% | DU-145 prostate 106% and 70.7% | K-562 leukemia 95.9% and 11.3% | MALME-3M melanoma 104% and 36.8% | MDA-MB-231 breast 95.8% and 54.9% | RXF 393 renal 105% and 63.4% | SF-268 CNS 98.8% and 53.2% | SF-295 CNS 95.4% and 13.1% | SF-539 CNS 99.5% and 46% | UACC-257 melanoma 100% and 58.8% | M14 melanoma 98.5% and 15.6%

COc1ccc(/C=N/C2=C(C#N)C(c3ccccc3)c3c(ccc4ccccc34)O2)cc1 (stereo unspecified)
active: NCI-H522 lung 2.3% | COLO 205 colon 0.29% | K-562 leukemia 8.18% | RXF 393 renal -8.72% | SF-539 CNS 6.89%
inactive: NCI-H23 lung 36.9% | NCI-H226 lung 33.8% | NCI-H322M lung 40.9% | HOP-62 NSCLC 35.5% | NCI-H460 lung 15.5% | HOP-92 NSCLC 53.9% | A549/ATCC NSCLC 41.9% | 786-0 renal 29.2% | DU-145 prostate 24.6% | MALME-3M melanoma 47.5% | MDA-MB-231 breast 33.4% | SF-268 CNS 50.7% | SF-295 CNS 10.9% | UACC-257 melanoma 61.8% | M14 melanoma 11.8%

C#CCOCC1CN(C)C(=O)O1 (stereo unspecified)
inactive: NCI-H23 lung 111% | NCI-H226 lung 103% | NCI-H322M lung 114% | HOP-62 NSCLC 131% | NCI-H460 lung 103% | HOP-92 NSCLC 97.8% | NCI-H522 lung 99.7% | A549/ATCC NSCLC 93.7% | 786-0 renal 110% | COLO 205 colon 123% | DU-145 prostate 107% | K-562 leukemia 101% | MALME-3M melanoma 110% | MDA-MB-231 breast 110% | RXF 393 renal 131% | SF-268 CNS 113% | SF-295 CNS 105% | SF-539 CNS 102% | UACC-257 melanoma 104% | M14 melanoma 107%

N=C1/C(=C2\NC3C=CC=CC3S2)C(c2ccc(Cl)cc2)C2C(=O)N(c3ccccc3)C(=S)N12 (stereo unspecified)
inactive: NCI-H23 lung 97.4% | NCI-H226 lung 91.6% | NCI-H322M lung 101% | HOP-62 NSCLC 105% | NCI-H460 lung 107% | HOP-92 NSCLC 102% | NCI-H522 lung 101% | A549/ATCC NSCLC 100% | 786-0 renal 101% | COLO 205 colon 113% | DU-145 prostate 114% | K-562 leukemia 102% | MALME-3M melanoma 100% | MDA-MB-231 breast 102% | RXF 393 renal 95.7% | SF-268 CNS 99.5% | SF-295 CNS 103% | SF-539 CNS 99.4% | UACC-257 melanoma 107% | M14 melanoma 102%

COC(=O)c1c2c(c(C)[n+]([O-])c1C)C(=O)C(NCCN1CCOCC1)=CC2=O
active: COLO 205 colon 6.73% | MALME-3M melanoma -13.2%
inactive: NCI-H23 lung 59.7% | NCI-H226 lung 103% | NCI-H322M lung 72.5% | HOP-62 NSCLC 101% | NCI-H460 lung 55.4% | HOP-92 NSCLC 146% | NCI-H522 lung 87.5% | A549/ATCC NSCLC 91.3% | 786-0 renal 89.9% | DU-145 prostate 84.3% | K-562 leukemia 75.6% | MDA-MB-231 breast 70.8% | RXF 393 renal 96.3% | SF-268 CNS 79.3% | SF-295 CNS 82.7% | SF-539 CNS 89.5% | UACC-257 melanoma 48.4% | M14 melanoma 62.9%

N#Cc1ccccc1OCC(=O)Nc1nc2c(s1)COc1ccccc1-2
inactive: NCI-H23 lung 99.3% | NCI-H226 lung 93.2% | NCI-H322M lung 102% | HOP-62 NSCLC 105% | NCI-H460 lung 107% | HOP-92 NSCLC 106% | NCI-H522 lung 103% | A549/ATCC NSCLC 98.9% | 786-0 renal 102% | COLO 205 colon 105% | DU-145 prostate 114% | K-562 leukemia 104% | MALME-3M melanoma 107% | MDA-MB-231 breast 102% | RXF 393 renal 101% | SF-268 CNS 104% | SF-295 CNS 79.5% | SF-539 CNS 101% | UACC-257 melanoma 112% | M14 melanoma 105%

N=c1ccccn1CCO
inactive: NCI-H23 lung 101% | NCI-H226 lung 107% | NCI-H322M lung 96.7% | HOP-62 NSCLC 110% | NCI-H460 lung 114% | HOP-92 NSCLC 96.5% | NCI-H522 lung 114% | A549/ATCC NSCLC 99.3% | 786-0 renal 102% | COLO 205 colon 110% | DU-145 prostate 125% | K-562 leukemia 108% | MALME-3M melanoma 111% | MDA-MB-231 breast 95% | RXF 393 renal 114% | SF-268 CNS 110% | SF-295 CNS 124% | SF-539 CNS 107% | UACC-257 melanoma 105% | M14 melanoma 102%

N=c1c2c(-c3ccccc3)c(-c3ccccc3)oc2ncn1NC(=O)c1cccnc1
inactive: NCI-H23 lung 93.2% | NCI-H226 lung 108% | NCI-H322M lung 98.7% | HOP-62 NSCLC 102% | NCI-H460 lung 105% | HOP-92 NSCLC 91% | NCI-H522 lung 95.1% | A549/ATCC NSCLC 103% | 786-0 renal 99% | COLO 205 colon 115% | DU-145 prostate 106% | K-562 leukemia 87.8% | MALME-3M melanoma 114% | MDA-MB-231 breast 102% | RXF 393 renal 117% | SF-268 CNS 106% | SF-295 CNS 101% | SF-539 CNS 97.2% | UACC-257 melanoma 105% | M14 melanoma 105%

O=C(CCl)N(O)c1ccc(/C=C/c2ccccc2)cc1
inactive: NCI-H23 lung 70.7% and 74.2% | NCI-H226 lung 56.9% | NCI-H322M lung 99.5% and 91.5% | HOP-62 NSCLC 96.5% | NCI-H460 lung 85.4% and 73% | HOP-92 NSCLC 81.8% | A549/ATCC NSCLC 90.3% and 65% | 786-0 renal 84% and 78.3% | COLO 205 colon 92.9% and 83.1% | DU-145 prostate 90.3% and 86.6% | K-562 leukemia 64% and 46.1% | MALME-3M melanoma 95.3% and 84.2% | MDA-MB-231 breast 82.1% and 66.5% | RXF 393 renal 99.9% and 71.3% | SF-268 CNS 84.7% and 72.8% | SF-295 CNS 95.5% and 80.9% | SF-539 CNS 94.3% and 93.4% | UACC-257 melanoma 103% | M14 melanoma 75% and 71.8%

CC1=CC=C(NC(=O)/C=C/c2ccccc2)CC1Nc1nccc(-c2cccnc2)n1 (stereo unspecified)
active: RXF 393 renal 0.475% | UACC-257 melanoma 8.14%
inactive: NCI-H23 lung 69% | NCI-H226 lung 66% | NCI-H322M lung 67.2% | HOP-62 NSCLC 54.8% | NCI-H460 lung 66.9% | HOP-92 NSCLC 60.3% | A549/ATCC NSCLC 42.4% | 786-0 renal 15.9% | COLO 205 colon 26.7% | DU-145 prostate 30.9% | K-562 leukemia 10.2% | MALME-3M melanoma 45.2% | MDA-MB-231 breast 51.5% | SF-268 CNS 54% | SF-295 CNS 44.1% | SF-539 CNS 14% | M14 melanoma 23.7%
